PubChem BioAssay (Tox21)
Unmarked numbers belong to inactive results. Inconclusive results are not listed. A call without a number means that no potency is given here. The source made the active and inactive calls. Unless noted, calls follow the shape of the dose curve; as a rule, active = well fitted curve in the direction sought with a large enough effect in the repeat runs; inconclusive = weak or mixed curves; inactive = no such curve, though single readings can be large; an effect the other way counts as inactive or inconclusive.

Key:
[1] = qHTS RealTime-Glo MT Cell Viability Assay in HEK293 cells - 0 hour (AID 1224880); also: top concentration of the series differs between compounds; nearly all actives have a fitted effect of over 45% in size
In short: (§1)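 Measured as luminescence from the same continuously cultured HEK293 wells at successive time points (0, 8, 16, 24, 32, 40 h) after compound addition. Reagent present from seeding; dosing at 5 h; incubation 37 C.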

[2] = A CellTox Green Cytotoxicity Assay to monitor cytotoxicity in HEK293 cells - 32 hour (AID 1224881); also: nearly all actives have a fitted effect of over 40% in size
In short: (§2)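 Homogeneous no-lysis format: HEK293 cell suspension mixed with CellTox Green reagent, seeded, incubated 5 h at 37 C/5% CO2, then dosed by pintool with compound in DMSO.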

[3] = A CellTox Green Cytotoxicity Assay to monitor cytotoxicity in HepG2 cells - 0 hour (AID 1224882); also: nearly all actives have a fitted effect of over 35% in size
In short: (§3)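 Fluorescent DNA-binding dye, 600 HepG2 cells/well, 5 h preincubation then compound in DMSO; same plates read at 0–40 h, 37 C.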

[4] = A CellTox Green Cytotoxicity Assay to monitor cytotoxicity in HepG2 cells - 32 hour (AID 1224883); also: nearly all actives have a fitted effect of over 50% in size
In short: as §3

[5] = A CellTox Green Cytotoxicity Assay to monitor cytotoxicity in HEK293 cells - 8 hour (AID 1224884); also: nearly all actives have a fitted effect of over 35% in size
In short: as §2

[6] = qHTS RealTime-Glo MT Cell Viability Assay in HepG2 cells - 16 hour (AID 1224885); also: nearly all actives have a fitted effect of over 50% in size
In short: (§4)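 Tox21 10K library screened in qHTS format on HepG2 cells carrying RealTime-Glo reagents. Compounds were added after a 5 h preincubation, and the luminescent signal from continuous culture was measured repeatedly during 40 h treatment.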

[7] = qHTS RealTime-Glo MT Cell Viability Assay in HEK293 cells - 24 hour (AID 1224886); also: top concentration of the series differs between compounds; nearly all actives have a fitted effect of over 50% in size
In short: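 Luminescence generated by NanoLuc from substrate produced by living HEK293 cells served as the viability signal. Each value reflects the reading at its stated time point during continuous 40 h compound exposure at 37 C.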

[8] = A CellTox Green Cytotoxicity Assay to monitor cytotoxicity in HEK293 cells - 16 hour (AID 1224888); also: nearly all actives have a fitted effect of over 35% in size
In short: as §2

[9] = qHTS RealTime-Glo MT Cell Viability Assay in HepG2 cells - 0 hour (AID 1224889); also: nearly all actives have a fitted effect of over 50% in size
In short: as §4

[10] = A CellTox Green Cytotoxicity Assay to monitor cytotoxicity in HepG2 cells - 8 hour (AID 1224890); also: nearly all actives have a fitted effect of over 45% in size
In short: as §3

[11] = qHTS assay to identify small molecule antagonists of the estrogen receptor alpha (ER-alpha) signaling pathway using the BG1 cell line in the presence of 0.1 nM 17-beta-estradiol - cell viability counter screen (AID 1259241); also: nearly all actives have a fitted effect of over 40% in size
In short: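 The cell line endogenously expresses full-length ER-alpha and carries four EREs driving luciferase. Cells are cultured 5 days hormone-free, treated 22 hr with compounds and 0.1 nM estradiol, then viability is read by fluorescence.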

[12] = qHTS assay to identify small molecule antagonists of the androgen receptor (AR) signaling pathway using the MDA cell line in the presence of 0.5 nM R1881 - cell viability counter screen (AID 1259242); also: nearly all actives have a fitted effect of over 45% in size
In short: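 Human breast carcinoma MDA-kb2 cells, cultured without CO2, receive compounds alongside 0.5 nM (final) R1881 agonist. After 16 hr at 37C, viability is taken as live-cell protease signal.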

[13] = target: Estrogen receptor (Homo sapiens) (UniProt P03372); assay: qHTS assay to identify small molecule antagonists of the estrogen receptor alpha (ER-alpha) signaling pathway using the BG1 cell line in the presence of 0.1 nM 17-beta-estradiol (AID 1259244); also: nearly all actives have a fitted effect of over 50% in size
In short: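 Seeding of stripped-serum-adapted VM7Luc4E2 cells, 24 h attachment, compound transfer, then 0.1 nM final 17beta-estradiol; after 22 h incubation, ONE-Glo reagent and luminescence reading.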

[14] = qHTS assay to identify small molecule HDAC inhibitors (AID 1259364); also: potency is read from the fitted curve at half-maximal effect;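 also: wild-type HCT-116 cells with endogenous class I/II HDAC activity; nearly all actives have a fitted effect of over 45% in size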
In short: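 After a 2 hr compound incubation (37C, 5% CO2), HCT-116 cells seeded at 1,500/well the day before received HDAC-Glo reagent; signal read as luminescence after 30 min at room temperature.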

[15] = qHTS assay to identify small molecule HDAC inhibitors - cell viability counter screen (AID 1259365)
In short: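 Viability readout: CellTiter-Glo luminescence. Wild-type HCT-116 cells, 2hr compound treatment following overnight attachment at 37 C.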

[16] = qHTS assay to identify small molecule agonists of the sonic hedgehog signaling (Shh) pathway - cell viability counter screen (AID 1259366); also: nearly all actives have a fitted effect of over 50% in size
In short: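 Viability measured fluorometrically (CellTiter-Fluor, 1hr, 37C) in 3T3 Gli1-Luc reporter cells after 23hr compound exposure within a 24hr incubation at 37C/5% CO2.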

[17] = qHTS assay to identify small molecule antagonists of the sonic hedgehog signaling (Shh) pathway - cell viability counter screen (AID 1259367); also: nearly all actives have a fitted effect of over 55% in size
In short: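 CellTiter-Fluor signal in conditioned medium-stimulated 3T3 Gli1-Luc cells, 23 hr compound exposure, 37C.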

[18] = qHTS RealTime-Glo MT Cell Viability Assay in HEK293 cells - 8 hour (AID 1224887); also: nearly all actives have a fitted effect of over 50% in size; also: potency is read from the fitted curve at half-maximal effect
In short: as §1

[19] = qHTS assay to identify small molecule phospholipidosis (PLD) inducers (AID 1259344; active = well fitted curve in the direction sought with a large enough effect; an effect the other way counts as inactive or inconclusive)
In short: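 Accumulated phospholipid, stained red by LipidTOX during 24 h compound treatment of HepG2 cells at 37 C, is quantified from images as pit number and intensity, normalised per cell using Hoechst-stained nuclei.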

[20] = target: Androgen receptor (Homo sapiens) (UniProt P10275); assay: qHTS assay to identify small molecule antagonists of the androgen receptor (AR) signaling pathway using the MDA cell line in the presence of 0.5 nM R1881 (AID 1259243); also: nearly all actives have a fitted effect of over 50% in size
In short: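 Cells: MDA-kb2 (MMTV-luc). Stimulus: 0.5 nM R1881. Time: 16 hr, 37C, no CO2. Detection: ONE-Glo luminescence after 30 min at RT.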

Estrogen receptor (Homo sapiens), sequence (P03372 whole entry, looked up): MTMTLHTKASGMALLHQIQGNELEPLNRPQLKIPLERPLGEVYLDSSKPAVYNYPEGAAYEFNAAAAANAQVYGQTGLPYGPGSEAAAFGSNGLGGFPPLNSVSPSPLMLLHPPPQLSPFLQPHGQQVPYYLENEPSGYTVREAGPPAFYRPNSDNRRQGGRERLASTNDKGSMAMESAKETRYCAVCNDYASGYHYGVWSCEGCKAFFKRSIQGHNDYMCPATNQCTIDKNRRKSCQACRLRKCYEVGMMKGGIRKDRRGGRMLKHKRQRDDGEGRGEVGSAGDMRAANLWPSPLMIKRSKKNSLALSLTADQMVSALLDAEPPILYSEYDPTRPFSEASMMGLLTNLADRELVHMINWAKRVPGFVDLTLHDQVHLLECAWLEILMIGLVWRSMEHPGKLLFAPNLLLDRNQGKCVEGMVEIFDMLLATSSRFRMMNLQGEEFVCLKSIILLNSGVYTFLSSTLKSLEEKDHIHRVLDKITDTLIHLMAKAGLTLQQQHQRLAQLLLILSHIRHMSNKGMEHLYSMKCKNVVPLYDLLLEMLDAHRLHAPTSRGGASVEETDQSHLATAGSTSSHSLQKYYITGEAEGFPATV
Androgen receptor (Homo sapiens), sequence (P10275 whole entry, looked up): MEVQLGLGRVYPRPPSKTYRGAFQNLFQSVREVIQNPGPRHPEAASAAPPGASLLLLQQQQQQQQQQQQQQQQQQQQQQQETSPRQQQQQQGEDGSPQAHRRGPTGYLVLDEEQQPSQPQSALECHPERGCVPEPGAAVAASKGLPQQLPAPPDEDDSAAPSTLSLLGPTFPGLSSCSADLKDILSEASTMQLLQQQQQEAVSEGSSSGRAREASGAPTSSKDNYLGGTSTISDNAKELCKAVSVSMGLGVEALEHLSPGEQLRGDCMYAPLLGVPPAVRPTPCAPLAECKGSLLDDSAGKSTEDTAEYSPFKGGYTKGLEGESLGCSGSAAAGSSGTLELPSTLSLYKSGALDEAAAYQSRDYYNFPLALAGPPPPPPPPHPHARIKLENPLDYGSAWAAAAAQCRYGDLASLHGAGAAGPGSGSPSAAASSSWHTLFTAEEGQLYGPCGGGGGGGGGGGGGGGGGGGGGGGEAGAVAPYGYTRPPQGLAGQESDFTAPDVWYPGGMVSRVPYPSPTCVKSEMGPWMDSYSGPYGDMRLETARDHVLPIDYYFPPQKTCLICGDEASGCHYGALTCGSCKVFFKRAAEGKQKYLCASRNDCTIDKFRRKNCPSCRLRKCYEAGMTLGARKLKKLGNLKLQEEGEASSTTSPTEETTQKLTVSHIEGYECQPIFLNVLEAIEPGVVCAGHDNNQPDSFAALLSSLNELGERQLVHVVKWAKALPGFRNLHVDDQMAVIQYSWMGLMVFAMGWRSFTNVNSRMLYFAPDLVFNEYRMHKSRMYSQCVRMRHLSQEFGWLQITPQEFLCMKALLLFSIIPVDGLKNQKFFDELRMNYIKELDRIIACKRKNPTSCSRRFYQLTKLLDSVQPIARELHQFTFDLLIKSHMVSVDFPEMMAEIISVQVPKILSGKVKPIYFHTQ

Structure (SMILES) | outcome [1] | Potency [2] | outcome [3] | Potency [4] | Potency [5] | Potency [6] | Potency [7] | Potency [8] | outcome [9] | Potency [10] | outcome [11] | Potency [12] | Potency [13] | Potency [14] | outcome [15] | Potency [16] | Potency [17] | Potency [18] | Potency [19] | Potency [20]
O=C(Cl)CCl | inactive | inactive | inactive | inactive | inactive | inactive | inactive | inactive | inactive | inactive | inactive | inactive | inactive | inactive | inactive | inactive | inactive | – | – | –
O=C(O)C(Br)(Br)Br | inactive | inactive | inactive | inactive | inactive | inactive | – | inactive | inactive | inactive | inactive | inactive | inactive | inactive | inactive | inactive | inactive | inactive | – | –
Cc1ccc2cc(C)ccc2c1 | inactive | inactive | inactive | inactive | inactive | inactive | inactive | inactive | inactive | inactive | inactive | inactive | – | inactive | inactive | inactive | inactive | – | – | –
CCOC(=O)N(C)N=O | inactive | inactive | inactive | inactive | inactive | inactive | – | inactive | inactive | inactive | inactive | inactive | – | inactive | inactive | inactive | – | inactive | – | –
COc1ccc2c(C(=O)c3ccc(Cl)cc3)c(C)n(CC(=O)O)c2c1 | inactive | inactive | inactive | inactive | inactive | inactive | inactive | – | inactive | inactive | inactive | inactive | – | inactive | inactive | inactive | inactive | inactive | inactive | –
CCC1(c2ccccc2)CCC(=O)NC1=O (stereo not given) | inactive | inactive | inactive | inactive | inactive | inactive | – | inactive | inactive | inactive | inactive | inactive | inactive | inactive | inactive | inactive | inactive | – | inactive | inactive
C[N+]1(C)CCCCC1 | inactive | inactive | inactive | inactive | inactive | – | – | inactive | inactive | inactive | inactive | inactive | – | inactive | inactive | inactive | inactive | inactive | – | inactive
c1ccc2c(c1)CCNC2 | inactive | inactive | inactive | inactive | inactive | – | – | inactive | inactive | inactive | inactive | inactive | – | inactive | inactive | inactive | – | inactive | – | –
Cc1ccc(Cl)c(O)c1 | inactive | inactive | inactive | inactive | inactive | – | inactive | inactive | inactive | inactive | inactive | inactive | inactive | inactive | inactive | inactive | inactive | – | inactive | –
CC(O)CCl (stereo not given) | inactive | inactive | inactive | inactive | inactive | – | inactive | inactive | inactive | inactive | inactive | inactive | inactive | inactive | inactive | inactive | inactive | – | – | –
O=C(O)CBr | inactive | inactive | inactive | inactive | inactive | – | inactive | inactive | inactive | inactive | inactive | inactive | – | inactive | inactive | inactive | inactive | inactive | – | –
COC(=O)[C@@H](N)CCCN/C(N)=N/[N+](=O)[O-] | inactive | inactive | inactive | inactive | inactive | – | – | inactive | inactive | inactive | inactive | inactive | – | inactive | inactive | inactive | inactive | – | inactive | –
CC(C)(C)NC[C@H](O)c1ccc(O)cc1Cl | inactive | inactive | inactive | inactive | – | inactive | inactive | inactive | inactive | inactive | inactive | inactive | – | inactive | inactive | inactive | inactive | inactive | inactive | –
C=C(Cl)CSC(=S)N(CC)CC | inactive | inactive | inactive | inactive | inactive | – | – | inactive | inactive | inactive | – | inactive | – | inactive | inactive | inactive | inactive | inactive | – | –
C=CCCC#N | inactive | inactive | inactive | inactive | inactive | inactive | – | – | inactive | inactive | inactive | inactive | – | inactive | inactive | inactive | inactive | – | – | –
CN(C)C(=O)Oc1cc(OC(=O)N(C)C)cc(C(O)CNC(C)(C)C)c1 (stereo not given) | inactive | inactive | inactive | inactive | inactive | – | inactive | inactive | inactive | inactive | inactive | inactive | inactive | inactive | inactive | inactive | inactive | – | inactive | inactive
C=CC(=O)OCCN(C)C | inactive | inactive | inactive | inactive | inactive | – | inactive | inactive | inactive | inactive | inactive | inactive | – | inactive | inactive | inactive | inactive | inactive | – | –
O=C(O)C(F)(F)C(F)(F)C(F)(F)C(F)(F)C(F)(F)C(F)(F)F | inactive | inactive | inactive | inactive | inactive | – | – | inactive | inactive | inactive | inactive | inactive | – | inactive | inactive | inactive | – | inactive | – | –
CC(C)(C1CCC(O)CC1)C1CCC(O)CC1 (stereo not given) | inactive | inactive | inactive | inactive | inactive | – | inactive | inactive | inactive | inactive | inactive | inactive | – | inactive | inactive | inactive | inactive | inactive | – | –
C=CCC1(C(C)CC)C(=O)NC(=O)NC1=O (stereo not given) | inactive | inactive | inactive | inactive | inactive | – | inactive | inactive | inactive | inactive | inactive | inactive | – | inactive | inactive | inactive | – | inactive | – | –
C=CCN1CC[C@]23CCCC[C@H]2[C@H]1Cc1ccc(O)cc13 | inactive | inactive | inactive | inactive | inactive | – | inactive | inactive | inactive | inactive | inactive | inactive | – | inactive | inactive | inactive | – | inactive | inactive | –
CCC1(CC)C(=O)C=CNC1=O | inactive | inactive | inactive | inactive | inactive | – | inactive | inactive | inactive | inactive | inactive | inactive | – | inactive | inactive | inactive | inactive | inactive | inactive | –
CCOC(=O)c1ncn2c1CN(C)C(=O)c1c(I)cccc1-2 | inactive | inactive | inactive | inactive | – | inactive | inactive | inactive | inactive | inactive | inactive | inactive | inactive | inactive | inactive | inactive | inactive | inactive | inactive | –
Oc1ccc(Cc2ccc(O)cc2)cc1 | inactive | inactive | inactive | inactive | inactive | – | – | inactive | inactive | inactive | inactive | inactive | inactive | inactive | inactive | inactive | inactive | inactive | – | –
CCN[C@H](C)Cc1cccc(C(F)(F)F)c1 | inactive | inactive | inactive | inactive | – | inactive | inactive | inactive | inactive | inactive | inactive | inactive | inactive | inactive | inactive | inactive | inactive | inactive | inactive | –
CON(C)C(=O)Nc1ccc(Br)c(Cl)c1 | inactive | inactive | inactive | inactive | inactive | – | – | inactive | inactive | inactive | inactive | inactive | – | 27.3 µM (active) | inactive | inactive | inactive | inactive | – | –
CC(C)(C)C(=O)Cl | inactive | inactive | inactive | inactive | inactive | – | inactive | inactive | inactive | inactive | inactive | inactive | inactive | inactive | inactive | inactive | – | inactive | – | –
CCOC(=O)C(Cl)Cc1cc(-n2nc(C)n(C(F)F)c2=O)c(F)cc1Cl (stereo not given) | inactive | inactive | inactive | inactive | inactive | – | inactive | inactive | inactive | inactive | inactive | inactive | – | inactive | inactive | inactive | inactive | 49 µM (active) | – | –
